Screens as filed in PubChem.
Sampled rows, rich in hits. Any-hit rate of the full collection: about 9%.
Lamin A splicing = qHTS Assay for Modulators of Lamin A Splicing. HeLa LMNA splicing GFP/RFP minigene ratio, 48 h. Potency, µM (doses to about 46.1 µM), for inactives: top-dose ratio change, negative = inhibition, actives largely listed as inhibitors. 200,000 tested, 0.01% active; active = well fitted inhibition curve with a large enough effect in the signal ratio, with a control signal flat, not every such curve was filed as active; inconclusive = small, poorly fitted or top-dose-only effect, or effect the other way, or a change in a side signal; the % refers to the signal ratio; note: % is set by controls: 0 for no effect and ±100 for the full control effect
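Read-out is the ratio of GFP to DsRed2 object intensity, acquired by 488 nm laser-scanning cytometry on HeLa lamin A-EGFP minigene reporter cells. Compound incubation 48 hrs at 37 °C in Opti-MEM with 2% FBS; DMSO 0.5% final.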
HPGD block = qHTS Assay for Inhibitors of HPGD (15-Hydroxyprostaglandin Dehydrogenase); purified HPGD, NADH fluorescence kinetic, PGE2 substrate; Potency, µM, for inactives: at the top dose activity change, negative = inhibition, most hits filed as inhibitors; 150,000 tested, 4.3% active; AID 894, 2007; active = well fitted inhibition curve with a large enough effect, not every such curve was filed as active; inconclusive = small, poorly fitted or top-dose-only effect, or another doubt; inactive = no such curve, though single readings can be large or run the other way; note: % is set by controls: 0 for no effect and ±100 for the full control effect
Target sequence (P15428 whole entry, looked up): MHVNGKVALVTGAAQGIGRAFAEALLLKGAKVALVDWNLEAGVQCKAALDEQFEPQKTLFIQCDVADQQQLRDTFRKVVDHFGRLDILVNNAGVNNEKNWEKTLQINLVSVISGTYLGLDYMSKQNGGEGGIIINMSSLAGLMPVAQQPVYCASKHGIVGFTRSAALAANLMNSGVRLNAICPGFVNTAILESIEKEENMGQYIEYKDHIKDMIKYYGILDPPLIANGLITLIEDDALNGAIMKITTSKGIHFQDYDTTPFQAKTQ
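NADH formation kinetics: reaction with 30 uM PGE2 and 1 mM NAD+ (final), 20 nM enzyme, Tris-HCl pH 8 with Tween 20, after 15 min compound preincubation at room temperature. Fluorescence change, last versus first of five reads.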
ALDH1A1 block = qHTS Assay for Inhibitors of Aldehyde Dehydrogenase 1 (ALDH1A1). Aldehyde dehydrogenase 1A1 (Homo sapiens), P00352. Purified ALDH1A1, NADH fluorescence, propionaldehyde substrate. Potency, µM (doses to about 75.3 µM), for inactives: at the top dose activity, negative = inhibition, most hits filed as inhibitors. 220,000 tested, 7.3% active; active = well fitted inhibition curve with a large enough effect, not every such curve was filed as active; inconclusive = small, poorly fitted or top-dose-only effect, or another doubt; inactive = no such curve, though single readings can be large or run the other way;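 note: plate controls were no enzyme wells and a reference inhibitor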
Target sequence (P00352 whole entry, looked up): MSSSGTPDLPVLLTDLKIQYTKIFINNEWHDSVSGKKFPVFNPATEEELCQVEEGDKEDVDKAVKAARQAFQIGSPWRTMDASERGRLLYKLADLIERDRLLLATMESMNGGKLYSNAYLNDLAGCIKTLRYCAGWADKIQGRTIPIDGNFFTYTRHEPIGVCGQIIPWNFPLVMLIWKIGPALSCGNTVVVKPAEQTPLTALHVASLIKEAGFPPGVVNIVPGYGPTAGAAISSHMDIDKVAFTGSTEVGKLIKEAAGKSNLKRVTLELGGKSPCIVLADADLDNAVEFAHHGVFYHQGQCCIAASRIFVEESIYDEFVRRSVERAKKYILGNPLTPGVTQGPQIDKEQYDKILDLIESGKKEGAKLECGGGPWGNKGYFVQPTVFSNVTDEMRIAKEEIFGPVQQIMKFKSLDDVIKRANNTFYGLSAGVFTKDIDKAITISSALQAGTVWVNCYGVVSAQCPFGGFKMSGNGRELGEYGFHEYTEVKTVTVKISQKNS
HTT cytoprotect = qHTS Multiplex Assay to Identify Dual Action Probes in a Cell Model of Huntington: Cytoprotection (ATP). PC12 HTT-Q103 induced, cytoprotection, ATP luminescence, 40 h. Potency, µM (doses to about 56.4 µM), inactives show cytoprotection (ATP increase), hits mostly activators. 230,000 tested, 0.14% active; note: % of control where 0% means no effect; nearly all actives have a fitted effect of over 45% in size
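Readout: ATPlite luminescence (ATP level). Model: stable PC12, inducible Htt exon1 Q103-GFP. Inducer: tebufenozide, 100 nM final. Compounds: dose series. No G418 in medium.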
Luc counter = Counterscreen for Luciferase (Kinase-Glo TM) Inhibition. Luciferin 4-monooxygenase (Photuris pensylvanica), Q27757. Kinase-Glo luciferase, ATP luminescence, 8 min. Potency, µM (series often up to 38.3 µM), for inactives: at the highest dose activity change, negative = inhibition, hits mostly inhibitors. 200,000 tested, 0.28% active; note: % is set by controls: 0 for no effect and ±100 for the full control effect; nearly all actives have a fitted effect of over 60% in size
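Light output from Kinase-Glo luciferase with luciferin and 10 uM ATP in 50 mM imidazole pH 7.2, KCl, MgCl2, Tween 20, BSA; compound pin-delivered, 8-min ambient incubation, then luminescence read.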
HTT aggregate = qHTS Multiplex Assay to Identify Dual Action Probes in a Cell Model of Huntington: Aggregate Formation (GFP) | PC12 HttQ103-GFP aggregates, Acumen cytometry, 40 h | Potency, µM (highest dose often 46.1 µM), for inactives: at the highest dose activity change, negative = inhibition, usual class: inhibitors | 220,000 tested, 1.1% active; note: % is set by controls: 0 for no effect and ±100 for the full control effect; nearly all actives have a fitted effect of over 60% in size
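PC12 cells stably carrying ecdysone-inducible HTT exon 1 Q103–GFP were induced with tebufenozide (100 nM final) and treated with library compounds in titration. GFP aggregates in lysates were counted by laser scanning cytometry.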
The depositor's hits bear a star; ? = inconclusive; / = no result given; [ ] = remark or other dose. Unless noted, calls come from the whole dose curve; as a rule, active = well fitted curve in the direction sought with a large enough effect; inconclusive = small, poorly fitted or top-dose-only effect, or another doubt; inactive = no such curve, though single readings can be large; an effect the other way counts as inactive or inconclusive. Potency is the fitted concentration of half-maximal effect.

SMILES	Lamin A splicing	HPGD block	ALDH1A1 block	HTT cytoprotect	Luc counter	HTT aggregate
O=C(COC(=O)C1CC(=O)N(Cc2ccco2)C1)c1ccc(OC(=O)c2ccccc2)cc1 (configuration not stated)	-3.9%	28.2µM*	14.1µM*	17.1%[10 µM]	-1.3%	11.2%
O=C(c1ccc(Cl)cc1)c1coc2ccc(O)cc12	?	-12.1%	8.9%	-39.8%	-5.7%	0.631µM*
O=C(c1ccncc1)N1CCC2(CC1)CCN(c1ncccn1)CC2	/	-13.2%	-3.8%	6.9%	-5.1%	/
COc1ccc(Cn2nnnc2C(c2ccc(F)cc2)N2CCN(C3CCCC3)CC2)cc1 (configuration not stated)	-12.5%	6.0%	?	-7.8%	-3.3%	-5.6%[9.22 µM]
CC1=NC(=O)C(N=Nc2cccc(O)c2)N1c1ccccc1 (configuration not stated)	-8.3%	-4.7%	4.7%	-29.5%	-3.0%	6.8%
Cc1nn(Cc2ccc(Cl)cc2Cl)c(C)c1NC(=O)c1nn(C)cc1Cl	13.4%	-5.8%	4.1%	-3.4%	1.7%	-2.4%
O=c1[nH]c(/C=C2\C=Nc3ccccc32)c(O)n1Cc1ccccc1F	-7.9%[9.22 µM]	/	12.6µM*	-61.3%[10 µM]	4.4%	-22.2%[9.22 µM]
CCc1ccc(CC2S/C(=C(\C#N)C(C)=O)NC2=O)cc1 (configuration not stated)	?	?	-14.7%	-34.7%[10 µM]	1.0%	?
Cc1ccc(C)c2[nH]c(=O)c(CCNC(=O)c3ccc(S(=O)(=O)N(C)C)cc3)cc12	-1.4%	-4.5%	22.4µM*	-12.0%	-0.9%	?
NC(C(=O)O)c1cccc(O)c1 (configuration not stated)	/	/	20.5%	-69.1%	/	/
CCOC(=O)c1sc2nc3c(cc2c1N)C(=O)CC(C)(C)C3	-7.3%	-9.4%	0.501µM*	/	-0.1%	-20.3%
Cc1ccc(Oc2nc3c(c(=O)n(C)c(=O)n3C)n2C)cc1C	?	/	-13.2%	-36.6%	-0.5%	?
CCCN1C(=O)/C(=C/c2ccc(C)o2)SC1=Nc1ccc(OC)cc1	?	25.1µM*	3.55µM*	-3.1%	-2.2%	15.5%
O=C(NCC1CCCO1)c1ccc2c(=O)n(-c3ccc(F)cc3)c(=S)[nH]c2c1 (configuration not stated)	/	/	?	-18.2%	1.0%	-8.8%
CCCC(=O)N1CCN(c2ccc(NC(=O)c3cc4ccccc4o3)cc2Cl)CC1	?	?	?	-29.8%[10 µM]	-1.0%	11.2µM*
O=C(CSc1ccccn1)N/N=C/C=C/c1ccccc1	?	20µM*	6.2%	17.4%[10 µM]	-0.8%	4.7%
COc1cc(NC(=S)NC2CC2)c(OC)cc1Cl	14.0%	-4.5%	?	-5.1%[10 µM]	1.9%	20µM*
CN(C)c1ccc(C(c2nnnn2CCOC(=O)Nc2ccc(Cl)cc2)N2CCOCC2)cc1 (configuration not stated)	10.6%	-24.6%	25.1µM*	-13.8%	3.2%	4.4%
Cn1ccnc1Sc1nc2ccccc2nc1NS(=O)(=O)c1ccccc1	-13.0%	22.4µM*	-3.1%	-8.0%[4.97 µM]	1.8%	-12.2%[9.22 µM]
CCOc1cc(C(=O)Nc2ccc(N3CCN(S(C)(=O)=O)CC3)cc2)cc(OCC)c1OCC	3.0%	2.5%	7.8%	12.4%	3.9%	-12.6%
CCn1c(O)c(/C=C/C=C/C=Nc2ccccc2)sc1=S	19.3%[46 µM]	/	?	/	-10.6%	/
CC1CCCCN1C(=O)Nc1cccc(Cl)c1 (configuration not stated)	0.5%	22.4µM*	22.4µM*	-16.5%[10 µM]	-5.4%	17.1%
Cc1oc2c(O)c(O)ccc2c(=O)c1-c1cnn(-c2ccccc2)c1	15.3%	17.8µM*	28.2µM*	24.9%	-4.1%	14.8%
CS(=O)(=O)N1CC(C(=O)NC2CCCC2)Oc2ccc(Cl)cc21 (configuration not stated)	-7.8%	-8.4%	10µM*	15.4%	0.4%	6.5%
O=C(Nc1ccccn1)c1onc2c1CCCC2	-8.2%	-0.5%	-11.8%	/	12.6µM*	3.1%
SMILES	Lamin A splicing	HPGD block	ALDH1A1 block	HTT cytoprotect	Luc counter	HTT aggregate
C[N+]1(CCOc2ccc([N+](=O)[O-])cc2)CCOCC1	17.9%	-15.9%	-2.2%	-4.9%	-1.4%	11.4%
COC(=O)c1ccc(Cn2c(=O)cc(C(F)(F)F)c3c(C)nn(C)c32)cc1	1.4%[46 µM]	/	/	/	/	/
CCC(C)(C)NC(=O)/C=C/c1ccccc1[N+](=O)[O-]	7.6%[46 µM]	/	4.2%	-17.1%	2.0%	1.8%
Cc1cc(N)ccc1-n1c(C)ccc1C	?	-7.3%	10µM*	2.7%	-4.3%	20.3%
CCN1/C(=C\c2ccc3cc(C)ccc3[n+]2CC)Sc2cc(C)c(C)cc21	-14.6%[46 µM]	/	?	-75.5%	-11.3%	0.891µM*
CCOC(=O)c1c(NC(=S)NCCc2ccccc2)sc2c1CC(C(C)C)OC2 (configuration not stated)	?	-9.1%	25.1µM*	3.7%[10 µM]	2.2%	-13.3%
O=C(CN1CCN(c2ncccn2)CC1)NCc1ccccc1	0.6%	-8.6%	?	5.1%	20.1%	8.9%
CSCCC1NC(=O)N(CC(=O)Nc2ccc(N3CCCCC3)cc2)C1=O (configuration not stated)	-8.6%	-10.0%	?	-23.9%[10 µM]	-2.5%	?
CCOC(=O)C1(CC2CCCCO2)CCN(Cc2cc3ccccc3[nH]2)CC1 (configuration not stated)	/	/	1.26µM*	-58.0%[10 µM]	-1.6%	-29.1%[9.22 µM]
O=C(O)c1cc(-c2ccc(/C=N/N3C(=O)C4C5C=CC(CC5)C4C3=O)o2)ccc1Cl (configuration not stated)	-3.5%[46 µM]	/	11.2µM*	6.7%[10 µM]	5.5%	-12.4%[9.22 µM]
Cc1ccc(NCc2ccccc2O)cc1	12.2%	-22.6%	10.6%	-17.7%	-4.9%	-2.9%
Cc1nn(-c2ccccc2)c(C)c1/C=N/n1c(-c2ccncc2)n[nH]c1=S	?	/	22.4µM*	-50.0%[10 µM]	-2.6%	-17.3%
COCCOC(=O)C1=C(C)NC(=S)NC1c1cccs1 (configuration not stated)	9.5%[46 µM]	/	22.4µM*	2.0%[10 µM]	-1.3%	0.8%[9.22 µM]
Fc1ccc(N=C2NN=C(c3cc(F)ccc3F)CS2)cc1	?	-20.8%	?	37.9%[1.9 µM]	-1.2%	?
O=C1ON=C(c2ccccc2)/C1=C/c1cccnc1	10.4%[46 µM]	/	-3.0%	27.5%[10 µM]	0.3%	25.6%
O=C(CSC1CC(=O)N(CCc2ccccc2)C1=O)Nc1cccc(Cl)c1 (configuration not stated)	0.0%	7.94µM*	-6.6%	13.7%[10 µM]	8.0%	-15.2%
Cc1ccccc1NS(=O)(=O)c1ccc(OCC(=O)NCc2cccnc2)cc1	?	3.1%	19.8%	7.4%[10 µM]	-2.2%	10.2%
Cn1c(SCC(=O)N2c3ccccc3Sc3ccccc32)nnc1-c1ccco1	-14.9%	-20.4%	?	1.8%	0.4%	-13.8%
Cn1ncc(N=Cc2ccccc2O)c1C(=O)N1CCOCC1	-1.6%	-8.2%	1.9%	-3.2%	-4.7%	-1.5%
CC1CCCCN1S(=O)(=O)c1ccc(C(=O)Nc2sccc2C(N)=O)cc1 (configuration not stated)	?	28.2µM*	14.1µM*	24.5%[10 µM]	-7.7%	?
